Data on 1 compound can be found in PubChem BioAssay (NCATS).

In experiment [1] the target is Cytochrome P450 1A2 (Homo sapiens) (UniProt P05177). Briefly: p450-cyp1a2 (AID 410; calls by dose curve; further: potency means the concentration at half of the fitted maximal effect). In short, it runs like this: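 Read-out is luminescence from luciferin produced by CYP1A2 demethylation of Luciferin-ME (100uM, at Km). Detection reagent stopped the 60 min NADPH-dependent reaction; signals were normalized to 57 uM furafylline.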
Cytochrome P450 1A2 (Homo sapiens), sequence (P05177 whole entry, looked up): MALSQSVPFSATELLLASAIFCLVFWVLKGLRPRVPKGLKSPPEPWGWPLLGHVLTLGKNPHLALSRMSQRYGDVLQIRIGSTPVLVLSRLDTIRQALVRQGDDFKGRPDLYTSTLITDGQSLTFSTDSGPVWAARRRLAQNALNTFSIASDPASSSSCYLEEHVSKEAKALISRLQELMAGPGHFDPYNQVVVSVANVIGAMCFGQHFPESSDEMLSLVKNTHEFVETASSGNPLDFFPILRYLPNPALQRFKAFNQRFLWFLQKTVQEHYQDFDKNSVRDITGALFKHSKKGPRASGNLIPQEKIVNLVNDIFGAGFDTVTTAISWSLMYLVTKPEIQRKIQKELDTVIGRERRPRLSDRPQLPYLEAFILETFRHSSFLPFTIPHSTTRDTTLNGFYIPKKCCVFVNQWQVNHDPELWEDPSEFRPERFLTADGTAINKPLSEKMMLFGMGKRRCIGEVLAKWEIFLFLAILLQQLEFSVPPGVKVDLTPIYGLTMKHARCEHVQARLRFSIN
The nature of experiment [2]: NFAT Signaling Pathway (AID 444; active means well fitted curve in either direction with a large enough effect, not every such curve was filed as active;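 further: carbachol stimulus at about its EC50 of 1 µM final; on the % scale 0 is the no-effect control and ±100 the full control effect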). The conditions noted are these: Jurkat NFAT-bla M1, carbachol, beta-lactamase ratio, 5 h; at 38 µM (top of the series). In short, it runs like this: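 Jurkat cells carrying an NFAT-driven β-lactamase reporter and co-transfected muscarinic M1 receptor were treated with compound plus carbachol (1 uM final, an EC50 level) for 5 h at 37 °C. CCF4 loading followed for 1 h at RT; 460/530 nm ratio gave %activity.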

Experiment [3] can be described thus: Stat Signaling Pathway (AID 446; active means well fitted curve in either direction with a large enough effect, not every such curve was filed as active;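 further: ME-180 cervical cancer cells given 40 pM IL-6 alongside compound; SIE-controlled beta-lactamase reporter measured as 460/530 nm FRET emission ratio; on the % scale 0 is the no-effect control and ±100 the full control effect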). The conditions noted are these: ME-180 (cervical carcinoma) SIE beta-lactamase reporter, IL-6 stimulated, 5 h; at 38 µM (top of the series). A digest of the protocol: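 Emission at 460 and 530 nm (excitation 405 nm) reports SIE-controlled beta-lactamase in ME-180 cells. Cells received compound with 40 pM IL-6 for 5 hrs at 37 C; data scaled between 300 pM IL-6 and 125 nM JAK-inhibitor controls.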

Experiment [4] addresses Glucocorticoid receptor (Homo sapiens) (UniProt P04150). The experiment is described as follows: GR-GFP Redistribution (AID 450;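 active means compounds whose dose series gives a full or clear partial fitted curve of increased nuclear translocation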; further: potency means the concentration at half of the fitted maximal effect). As to conditions: U2OS GR-GFP nuclear translocation, laser cytometry, 2 h.
Experiment [5] shares this target. Briefly: GR-EFC Redistribution (AID 451; calls by dose curve; further: potency means the concentration at half of the fitted maximal effect). As to conditions: CHO-K1 GR-EFC translocation, beta-gal luminescence, 2 h. A digest of the protocol:
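CHO-K1 cells stably expressing nuclear-localized β-gal enzyme acceptor and GR fused C-terminally to the enzyme donor fragment; ligand-driven nuclear translocation restores β-gal by complementation. Compounds titrated up to 46 uM final, 2 h at 37 °C; luminescence read.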

In experiment [6] the target is Mitogen-activated protein kinase 10 (Mus musculus) (UniProt Q61831). Briefly: JNK3 AlphaScreen Assay (AID 530; active means well fitted curve in either direction with a large enough effect, not every such curve was filed as active;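 further: kinase came from lysate of stimulated human HepG2 cells; potency means the concentration at half of the fitted maximal effect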). In short, it runs like this: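 Biotinylated GST-cJun(1-79) served as substrate for JNK3 in HepG2 lysates stimulated with IL-1beta and TNF-alpha. ATP was 10 uM final, pH 7.6. Ser73 phosphorylation was quantified by AlphaScreen (680 nm excitation).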
(Alpha assays give light when donor and acceptor beads are brought close together.)

The target of experiment [7] is Guanine nucleotide-binding protein G(i) subunit alpha-1 (Homo sapiens) (UniProt P63096). Briefly: qHTS Assay for Inhibitors of RGS12 GoLoco Motif Activity (Green Fluorophore) (AID 879).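 Further: 0% = labeled peptide with Gαi1 and full inhibition = labeled peptide alone without protein; negative values mean loss of peptide binding seen as reduced polarization.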 A digest of the protocol:
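A drop in FITC polarization marked displacement of the FITC-tagged RGS12 GoLoco peptide (10 nM) from Gαi1 (50 nM). Compounds were incubated 10 min at room temperature in Tris pH 7.5 buffer containing 150 mM NaCl, 0.1 mM GDP and 0.05% NP40; unlabeled peptide titration served as control.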
On the technique in general: Quantitative high-throughput screening tests each substance at several concentrations.

In experiment [8] the target is Cytochrome P450 3A4 (Homo sapiens) (UniProt P08684). Briefly: qHTS Assay for Inhibitors and Substrates of Cytochrome P450 3A4 (AID 884). Further: potency means the concentration at half of the fitted maximal effect; nearly all actives have a fitted effect of over 50% in size. A digest of the protocol: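 Luminescent readout of luciferin produced by CYP3A4 (20 nM) dealkylation of Luciferin-PPXE, 25 uM (its KM). NADPH-driven reaction ran 60 min at RT after 10 min compound preincubation; data scaled to 57 uM ketoconazole as 100% inhibition.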
Cytochrome P450 3A4 (Homo sapiens), sequence (P08684 whole entry, looked up): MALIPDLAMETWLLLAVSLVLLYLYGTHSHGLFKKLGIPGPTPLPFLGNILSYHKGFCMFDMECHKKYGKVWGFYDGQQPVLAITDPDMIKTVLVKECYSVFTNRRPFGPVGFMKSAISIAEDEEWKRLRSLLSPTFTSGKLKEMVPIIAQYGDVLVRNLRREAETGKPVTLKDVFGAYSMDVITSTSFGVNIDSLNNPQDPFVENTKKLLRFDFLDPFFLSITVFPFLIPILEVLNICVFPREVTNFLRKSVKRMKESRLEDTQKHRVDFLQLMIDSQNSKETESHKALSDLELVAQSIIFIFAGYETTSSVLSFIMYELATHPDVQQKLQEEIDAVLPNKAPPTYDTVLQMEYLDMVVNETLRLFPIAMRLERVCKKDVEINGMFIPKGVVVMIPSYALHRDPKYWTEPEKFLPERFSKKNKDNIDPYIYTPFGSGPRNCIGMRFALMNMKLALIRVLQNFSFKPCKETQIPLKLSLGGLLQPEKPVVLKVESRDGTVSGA

Experiment [9] shares this target. The experiment is described as follows: qHTS Assay for Activators of Cytochrome P450 3A4 (AID 885). Further: nearly all actives have a fitted effect of over 65% in size. A digest of the protocol: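 Activators are scored by enhanced luminescence from CYP3A4 conversion of luciferin-PPXE (25uM, equal to KM) to luciferin, after 60 min at RT with an NADPH-regenerating system.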
The target of experiment [10] is Cytochrome P450 2D6 (Homo sapiens) (UniProt P10635). The experiment is described as follows: qHTS Assay for Inhibitors and Substrates of Cytochrome P450 2D6 (AID 891). Further: potency means the concentration at half of the fitted maximal effect; nearly all actives have a fitted effect of over 60% in size. A digest of the protocol:
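Luminescent read-out of luciferin formed by 5 nM human CYP2D6 demethylating 30 uM Luciferin-ME EGE (Km level) over 60 min at room temperature after NADPH regeneration addition. Data normalized to full inhibition by 1.43 uM quinidine.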

Experiment [11] has as its target Cytochrome P450 2C19 (Homo sapiens) (UniProt P33261). The experiment is described as follows: qHTS Assay for Inhibitors and Substrates of Cytochrome P450 2C19 (AID 899). Further: potency means the concentration at half of the fitted maximal effect; nearly all actives have a fitted effect of over 60% in size. A digest of the protocol: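 Human CYP2C19 (5nM) with Luciferin-H EGE at 10uM (its KM) in 50mM KPO4 was preincubated with compound for 10 min at 37C. NADPH regeneration started a 60 min 37C reaction. Luciferin was read by luminescence, normalized to 57uM ketoconazole.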

Experiment [12] addresses Muscarinic acetylcholine receptor M1 (Rattus norvegicus) (UniProt P08482). Briefly: qHTS Assay for Antagonists of Acetylcholine Muscarinic M1 Receptor: Measurement of IP-One Response (AID 944). Further: nearly all actives have a fitted effect of over 75% in size. A digest of the protocol: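 Antagonism was measured as loss of carbachol-driven (EC80) IP1 accumulation in CHO cells carrying rat M1, using a homogeneous IP-One TR-FRET kit read at 620 and 665 nm.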

Experiment [13] deals with Pyruvate kinase PKM (Homo sapiens) (UniProt P14618). Briefly: qHTS Assay for Activators of Human Muscle Pyruvate Kinase (AID 954; active means well fitted curve in the direction sought with a large enough effect, not every such curve was filed as active;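 further: 0% = uninhibited enzyme and -100% = no enzyme or full thiadiazolimine inhibition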). A digest of the protocol: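 PKM2, human, >95% pure, 0.1 nM; PEP 0.5 mM (Km), ADP 0.1 mM; 50 mM imidazole pH 7.2, 50 mM KCl, 0.01% Tween 20, 0.05% BSA; 1 h RT; luciferase luminescence readout.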
Pyruvate kinase PKM (Homo sapiens), sequence (P14618 whole entry, looked up): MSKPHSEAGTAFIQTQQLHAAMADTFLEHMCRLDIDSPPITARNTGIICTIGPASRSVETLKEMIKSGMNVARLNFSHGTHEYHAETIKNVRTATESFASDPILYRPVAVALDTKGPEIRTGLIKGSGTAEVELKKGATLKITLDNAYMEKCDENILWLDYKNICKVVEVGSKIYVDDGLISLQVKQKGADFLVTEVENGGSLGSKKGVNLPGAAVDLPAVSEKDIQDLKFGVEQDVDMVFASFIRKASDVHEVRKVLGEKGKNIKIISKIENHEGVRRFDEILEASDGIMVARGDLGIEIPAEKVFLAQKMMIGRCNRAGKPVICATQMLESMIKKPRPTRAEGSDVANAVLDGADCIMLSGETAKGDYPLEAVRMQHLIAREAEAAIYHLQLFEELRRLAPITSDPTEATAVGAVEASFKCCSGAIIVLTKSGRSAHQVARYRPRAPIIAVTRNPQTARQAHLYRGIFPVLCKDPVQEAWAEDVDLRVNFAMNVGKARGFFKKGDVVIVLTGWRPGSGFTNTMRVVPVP
The target is the same in experiment [14]. The experiment is described as follows: qHTS Assay for Inhibitors of Human Muscle Pyruvate Kinase (AID 958). As to conditions: purified human PKM enzyme activity. In short, it runs like this: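 Luminescence from a luciferase ATP-detection/stop reagent reported PKM2 activity. Reactions contained 0.1 nM purified human enzyme, 0.5 mM PEP, 0.1 mM ADP and 7 mM MgCl2 at pH 7.2, run 1 h at RT.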

In experiment [15] the target is Pyruvate kinase (Leishmania mexicana) (UniProt Q27686). Briefly: qHTS Validation Assay for Activators of Leishmania Mexicana Pyruvate Kinase (AID 959). In short, it runs like this: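 The enzyme is a highly purified E451W mutant of LmPYK used at 0.2 nM. It converts 0.5 mM PEP and 0.1 mM ADP over 1 h at room temperature; product ATP is quantified by luciferase luminescence relative to DMSO controls.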

In experiment [16] the target is Alpha-galactosidase A (Homo sapiens) (UniProt P06280). The experiment is described as follows: Counterscreen for Glucocerebrosidase Inhibitors: qHTS Assay for Human alpha-Galactosidase at pH 4.5 (AID 992). Further: 0% is about no effect. A digest of the protocol:
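Fluorogenic 4-MU alpha-D-galactoside (80 uM) hydrolysis, 2 nM enzyme, pH 4.5 citrate buffer + 0.005% Tween-20; 20 min RT; NaOH/glycine pH 10 stop; Ex365/Em440. Compounds titrated 0.7 nM–77 uM; Hill-equation AC50.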
In general terms: A counterscreen serves to expose hits that act by an unwanted route or on another target.

The nature of experiment [17]: qHTS for differential inhibitors of proliferation of Plasmodium falciparum line 7G8 (AID 1815).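 Further: potency means the concentration at half of the fitted maximal effect; parasite growth measured after three days of incubation.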
A short description of experiment [18]: qHTS for differential inhibitors of proliferation of Plasmodium falciparum line GB4 (AID 1816).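 Further: potency means the concentration at half of the fitted maximal effect; parasite growth measured after 72 h incubation.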 As to conditions: Potency: Plasmodium falciparum GB4 proliferation inhibition.
A short description of experiment [19]: qHTS for differential inhibitors of proliferation of Plasmodium falciparum line 3D7 (AID 1876). Further: potency means the concentration at half of the fitted maximal effect.

Values joined by “and” are separate entries in the source; they are usually repeats but may differ in a detail not shown here. Equal values may be shown once. A number with no mark means an inactive call. Results filed as inconclusive are left out. Active and inactive are the calls of the source. Unless noted, the call rests on the fitted dose curve; in most records, active means well fitted curve in the direction sought with a large enough effect; inconclusive means small, poorly fitted or top-dose-only effect, or another doubt; inactive means no such curve, though single readings can be large; an effect the other way counts as inactive or inconclusive. Where only a bound is given, the exact number is not on record here.

Glucocorticoid receptor (Homo sapiens), sequence (P04150 whole entry, looked up): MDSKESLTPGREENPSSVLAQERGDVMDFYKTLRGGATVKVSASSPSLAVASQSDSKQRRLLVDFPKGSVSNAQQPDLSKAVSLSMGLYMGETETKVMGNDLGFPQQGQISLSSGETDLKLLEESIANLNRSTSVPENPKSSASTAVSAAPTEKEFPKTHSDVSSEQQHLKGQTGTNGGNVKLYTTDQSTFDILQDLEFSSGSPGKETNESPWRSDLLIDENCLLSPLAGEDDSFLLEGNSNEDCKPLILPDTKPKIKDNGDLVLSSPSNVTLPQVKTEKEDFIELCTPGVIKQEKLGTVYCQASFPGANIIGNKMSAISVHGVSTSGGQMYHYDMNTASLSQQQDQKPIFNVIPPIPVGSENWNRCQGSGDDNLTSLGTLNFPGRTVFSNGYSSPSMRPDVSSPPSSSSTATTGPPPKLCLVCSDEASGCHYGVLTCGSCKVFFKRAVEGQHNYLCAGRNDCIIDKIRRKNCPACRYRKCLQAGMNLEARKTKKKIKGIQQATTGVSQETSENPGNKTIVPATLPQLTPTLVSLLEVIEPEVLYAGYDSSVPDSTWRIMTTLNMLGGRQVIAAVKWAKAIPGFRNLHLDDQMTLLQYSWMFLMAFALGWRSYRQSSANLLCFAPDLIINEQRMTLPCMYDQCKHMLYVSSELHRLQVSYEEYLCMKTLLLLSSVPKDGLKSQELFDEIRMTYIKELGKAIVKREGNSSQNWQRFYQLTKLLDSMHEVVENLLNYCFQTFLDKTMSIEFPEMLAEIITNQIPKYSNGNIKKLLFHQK
Cytochrome P450 2D6 (Homo sapiens), sequence (P10635 whole entry, looked up): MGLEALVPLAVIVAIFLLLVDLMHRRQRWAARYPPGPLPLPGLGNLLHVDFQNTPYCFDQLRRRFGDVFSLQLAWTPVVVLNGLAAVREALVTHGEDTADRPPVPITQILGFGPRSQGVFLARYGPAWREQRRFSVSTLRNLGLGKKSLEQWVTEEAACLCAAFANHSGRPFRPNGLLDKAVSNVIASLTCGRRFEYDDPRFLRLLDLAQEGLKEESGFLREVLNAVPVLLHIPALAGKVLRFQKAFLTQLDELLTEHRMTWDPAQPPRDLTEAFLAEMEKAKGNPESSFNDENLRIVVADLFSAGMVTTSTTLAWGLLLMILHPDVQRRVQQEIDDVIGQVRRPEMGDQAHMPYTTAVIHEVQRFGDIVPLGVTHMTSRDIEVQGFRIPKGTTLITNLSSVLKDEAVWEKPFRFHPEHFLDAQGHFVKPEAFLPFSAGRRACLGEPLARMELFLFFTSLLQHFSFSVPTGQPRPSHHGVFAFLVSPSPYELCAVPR
Muscarinic acetylcholine receptor M1 (Rattus norvegicus), sequence (P08482 whole entry, looked up): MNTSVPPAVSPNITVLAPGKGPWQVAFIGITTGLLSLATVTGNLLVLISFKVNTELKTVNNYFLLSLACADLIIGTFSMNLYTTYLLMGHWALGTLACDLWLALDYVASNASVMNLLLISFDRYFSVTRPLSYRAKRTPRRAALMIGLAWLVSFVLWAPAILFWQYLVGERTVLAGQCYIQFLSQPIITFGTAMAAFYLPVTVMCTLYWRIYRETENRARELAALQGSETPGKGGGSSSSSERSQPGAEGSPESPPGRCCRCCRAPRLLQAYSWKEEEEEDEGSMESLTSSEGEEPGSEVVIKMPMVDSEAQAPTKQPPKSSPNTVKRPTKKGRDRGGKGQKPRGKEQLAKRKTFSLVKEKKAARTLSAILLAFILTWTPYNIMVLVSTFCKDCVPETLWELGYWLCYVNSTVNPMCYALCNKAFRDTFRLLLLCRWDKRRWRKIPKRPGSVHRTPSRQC
Guanine nucleotide-binding protein G(i) subunit alpha-1 (Homo sapiens), sequence (P63096 whole entry, looked up): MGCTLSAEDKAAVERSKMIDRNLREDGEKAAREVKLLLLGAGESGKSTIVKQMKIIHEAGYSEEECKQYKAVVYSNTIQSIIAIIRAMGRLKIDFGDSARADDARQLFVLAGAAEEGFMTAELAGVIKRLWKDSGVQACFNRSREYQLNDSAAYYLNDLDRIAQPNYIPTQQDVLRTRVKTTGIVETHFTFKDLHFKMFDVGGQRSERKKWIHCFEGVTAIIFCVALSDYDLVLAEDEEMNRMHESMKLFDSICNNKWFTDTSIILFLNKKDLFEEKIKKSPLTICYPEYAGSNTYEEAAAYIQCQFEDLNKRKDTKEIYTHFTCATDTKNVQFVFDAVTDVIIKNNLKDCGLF
Cytochrome P450 2C19 (Homo sapiens), sequence (P33261 whole entry, looked up): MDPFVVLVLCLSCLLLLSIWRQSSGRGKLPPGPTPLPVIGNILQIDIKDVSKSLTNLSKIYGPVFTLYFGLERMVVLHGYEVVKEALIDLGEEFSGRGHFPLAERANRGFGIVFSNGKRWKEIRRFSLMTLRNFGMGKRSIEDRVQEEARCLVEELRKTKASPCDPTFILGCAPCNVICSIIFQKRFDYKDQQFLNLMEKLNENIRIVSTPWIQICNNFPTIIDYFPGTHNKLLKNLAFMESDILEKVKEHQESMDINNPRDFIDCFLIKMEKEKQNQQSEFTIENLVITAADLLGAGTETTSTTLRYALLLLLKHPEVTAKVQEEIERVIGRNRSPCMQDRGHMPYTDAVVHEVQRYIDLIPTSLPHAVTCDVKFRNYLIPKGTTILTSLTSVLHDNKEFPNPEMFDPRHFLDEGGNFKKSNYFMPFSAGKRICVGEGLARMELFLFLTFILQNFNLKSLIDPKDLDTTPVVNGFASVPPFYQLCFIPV
Alpha-galactosidase A (Homo sapiens), sequence (P06280 whole entry, looked up): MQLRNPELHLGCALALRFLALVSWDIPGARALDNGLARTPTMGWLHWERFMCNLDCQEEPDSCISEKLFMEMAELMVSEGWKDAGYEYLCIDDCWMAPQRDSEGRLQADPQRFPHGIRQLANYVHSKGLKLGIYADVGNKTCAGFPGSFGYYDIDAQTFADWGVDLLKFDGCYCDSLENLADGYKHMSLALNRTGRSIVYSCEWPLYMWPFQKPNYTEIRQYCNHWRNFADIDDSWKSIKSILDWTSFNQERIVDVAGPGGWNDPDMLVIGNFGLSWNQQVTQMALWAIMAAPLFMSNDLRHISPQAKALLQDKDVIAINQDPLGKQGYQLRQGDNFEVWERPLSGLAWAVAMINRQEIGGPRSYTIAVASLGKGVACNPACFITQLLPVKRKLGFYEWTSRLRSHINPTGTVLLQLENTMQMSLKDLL

In the case of `O=Nc1c(-c2c(O)[nH]c3ccccc23)[nH]c2ccccc12`, the Potency in experiment [1] was 200 nM (active) and 31.6 nM (active); in experiment [4], over 46 µM; in experiment [5], over 46 µM; in experiment [6], 3.16 µM (active); in experiment [8], 7.94 µM (active); in experiment [10] it was 31.6 µM (active). In addition, the Potency in [11] is 6.31 µM (active); in experiment [14] it was 12.6 µM (active); in experiment [17], 1.26 µM (active); in [18], 0.708 µM (active); in experiment [19] it was 0.355 µM (active). Further, in experiment [2], the activity change, negative = inhibition is -23.6%. Also, the activity, negative = inhibition in [3] is -75% (active). The call in [7], in experiment [13] and in [16] was inactive. Moreover, the Potency entry in experiment [9], in experiment [12] and in experiment [15] was “inactive” throughout.
